Test results: the supplement of paper PMC10849652
Targets with a hit are over-represented here; the source holds about 7,900 in all. About 0.6% of all pairs of compound and target were hits.

compound: CCCS(=O)(=O)Nc1ccc(F)c(C(=O)c2c[nH]c3ncc(Cl)cc23)c1F; test: log2 fold change, soluble protein after heating vs DMSO (PISA); higher = thermal stabilisation; K562 cells, 10 uM, 30 min; active = over 0.2 and 3.5 SD of the protein, either way, in both replicates (recomputed)
In short: (§1)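 K562 cells at 2×10^6 cells/mL were exposed to 10 μM compound for 30 min, then aliquots were heated for 3 min across 48°C-58°C, pooled, and extracted in PBS containing 0.5% NP-40 at 4°C. The supernatant after 21,000xg for 90 min was taken as soluble protein and measured by TMTpro 16plex LC-MS/MS with channel sums equalised. Thermal stability is reported relative to control samples, with values from duplicates. Fold changes are given on a log2 scale.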

UniProt Q5JVF3, sequence (Q5JVF3 whole entry, looked up): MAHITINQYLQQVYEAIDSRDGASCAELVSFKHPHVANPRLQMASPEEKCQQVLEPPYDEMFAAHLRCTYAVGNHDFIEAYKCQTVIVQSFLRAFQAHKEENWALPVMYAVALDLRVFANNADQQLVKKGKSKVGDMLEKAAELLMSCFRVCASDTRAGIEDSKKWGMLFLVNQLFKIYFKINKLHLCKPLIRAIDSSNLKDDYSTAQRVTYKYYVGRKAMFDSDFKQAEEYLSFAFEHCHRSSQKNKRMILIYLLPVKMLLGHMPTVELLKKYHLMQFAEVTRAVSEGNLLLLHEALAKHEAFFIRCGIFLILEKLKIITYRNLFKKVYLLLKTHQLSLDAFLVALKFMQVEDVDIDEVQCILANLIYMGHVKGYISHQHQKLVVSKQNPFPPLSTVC
UniProt P31321, sequence (P31321 whole entry, looked up): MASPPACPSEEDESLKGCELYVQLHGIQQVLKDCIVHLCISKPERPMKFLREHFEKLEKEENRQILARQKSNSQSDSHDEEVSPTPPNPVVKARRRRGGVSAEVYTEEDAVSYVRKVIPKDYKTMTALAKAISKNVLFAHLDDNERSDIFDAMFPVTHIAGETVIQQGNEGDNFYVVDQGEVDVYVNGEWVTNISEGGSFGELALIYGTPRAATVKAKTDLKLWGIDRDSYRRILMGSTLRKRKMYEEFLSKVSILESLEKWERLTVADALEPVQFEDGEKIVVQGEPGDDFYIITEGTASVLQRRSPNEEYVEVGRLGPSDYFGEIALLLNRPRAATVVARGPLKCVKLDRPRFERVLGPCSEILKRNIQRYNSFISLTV
UniProt P06737, sequence (P06737 whole entry, looked up): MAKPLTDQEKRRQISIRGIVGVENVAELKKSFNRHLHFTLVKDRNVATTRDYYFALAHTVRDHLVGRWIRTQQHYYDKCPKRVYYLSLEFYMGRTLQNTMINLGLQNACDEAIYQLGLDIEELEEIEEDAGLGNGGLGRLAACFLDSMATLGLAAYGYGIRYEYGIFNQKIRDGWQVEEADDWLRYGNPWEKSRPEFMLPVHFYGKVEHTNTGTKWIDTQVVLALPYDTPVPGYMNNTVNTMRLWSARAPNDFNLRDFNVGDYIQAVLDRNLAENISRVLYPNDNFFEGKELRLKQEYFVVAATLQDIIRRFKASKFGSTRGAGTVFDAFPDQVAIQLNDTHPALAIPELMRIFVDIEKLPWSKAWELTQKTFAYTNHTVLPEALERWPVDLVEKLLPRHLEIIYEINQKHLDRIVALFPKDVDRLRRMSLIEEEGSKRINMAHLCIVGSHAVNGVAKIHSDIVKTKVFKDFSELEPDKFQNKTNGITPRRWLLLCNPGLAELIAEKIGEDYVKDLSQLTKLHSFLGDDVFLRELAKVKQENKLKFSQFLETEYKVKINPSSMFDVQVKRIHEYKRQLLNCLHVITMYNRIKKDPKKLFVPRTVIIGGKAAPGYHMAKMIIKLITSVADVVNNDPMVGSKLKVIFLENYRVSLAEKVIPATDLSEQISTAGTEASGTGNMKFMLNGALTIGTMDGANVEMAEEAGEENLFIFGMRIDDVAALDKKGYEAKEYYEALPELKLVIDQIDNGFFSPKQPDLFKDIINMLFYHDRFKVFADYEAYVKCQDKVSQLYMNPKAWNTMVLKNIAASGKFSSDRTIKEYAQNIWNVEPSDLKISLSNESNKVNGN
UniProt Q16537, sequence (Q16537 whole entry, looked up): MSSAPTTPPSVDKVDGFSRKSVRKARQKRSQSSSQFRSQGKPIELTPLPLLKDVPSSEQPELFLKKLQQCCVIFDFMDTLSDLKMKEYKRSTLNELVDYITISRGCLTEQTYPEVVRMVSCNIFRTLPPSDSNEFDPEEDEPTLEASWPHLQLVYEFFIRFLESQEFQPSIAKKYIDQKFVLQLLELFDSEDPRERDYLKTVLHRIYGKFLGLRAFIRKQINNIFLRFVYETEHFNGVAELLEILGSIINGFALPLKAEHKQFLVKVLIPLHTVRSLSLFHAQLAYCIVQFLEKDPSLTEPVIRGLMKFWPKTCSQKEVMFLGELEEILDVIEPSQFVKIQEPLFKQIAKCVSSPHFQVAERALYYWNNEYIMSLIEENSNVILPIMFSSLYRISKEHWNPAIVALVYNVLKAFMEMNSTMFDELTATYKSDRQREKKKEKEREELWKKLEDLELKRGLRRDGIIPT
UniProt Q10713, sequence (Q10713 whole entry, looked up): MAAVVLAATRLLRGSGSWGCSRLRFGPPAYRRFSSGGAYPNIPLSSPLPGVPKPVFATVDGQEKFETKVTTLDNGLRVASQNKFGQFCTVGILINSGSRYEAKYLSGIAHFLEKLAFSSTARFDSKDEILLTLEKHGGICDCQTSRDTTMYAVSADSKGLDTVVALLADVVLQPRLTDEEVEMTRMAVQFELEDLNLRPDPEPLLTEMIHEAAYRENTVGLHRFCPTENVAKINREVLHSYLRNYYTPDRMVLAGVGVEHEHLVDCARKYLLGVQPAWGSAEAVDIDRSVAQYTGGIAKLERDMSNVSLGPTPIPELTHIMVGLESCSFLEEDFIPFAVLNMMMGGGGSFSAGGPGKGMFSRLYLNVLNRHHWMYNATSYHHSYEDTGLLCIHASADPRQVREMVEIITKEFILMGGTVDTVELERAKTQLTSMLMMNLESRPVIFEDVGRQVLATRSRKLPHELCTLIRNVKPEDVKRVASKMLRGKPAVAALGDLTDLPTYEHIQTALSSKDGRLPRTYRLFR
UniProt Q01970, sequence (Q01970 whole entry, looked up): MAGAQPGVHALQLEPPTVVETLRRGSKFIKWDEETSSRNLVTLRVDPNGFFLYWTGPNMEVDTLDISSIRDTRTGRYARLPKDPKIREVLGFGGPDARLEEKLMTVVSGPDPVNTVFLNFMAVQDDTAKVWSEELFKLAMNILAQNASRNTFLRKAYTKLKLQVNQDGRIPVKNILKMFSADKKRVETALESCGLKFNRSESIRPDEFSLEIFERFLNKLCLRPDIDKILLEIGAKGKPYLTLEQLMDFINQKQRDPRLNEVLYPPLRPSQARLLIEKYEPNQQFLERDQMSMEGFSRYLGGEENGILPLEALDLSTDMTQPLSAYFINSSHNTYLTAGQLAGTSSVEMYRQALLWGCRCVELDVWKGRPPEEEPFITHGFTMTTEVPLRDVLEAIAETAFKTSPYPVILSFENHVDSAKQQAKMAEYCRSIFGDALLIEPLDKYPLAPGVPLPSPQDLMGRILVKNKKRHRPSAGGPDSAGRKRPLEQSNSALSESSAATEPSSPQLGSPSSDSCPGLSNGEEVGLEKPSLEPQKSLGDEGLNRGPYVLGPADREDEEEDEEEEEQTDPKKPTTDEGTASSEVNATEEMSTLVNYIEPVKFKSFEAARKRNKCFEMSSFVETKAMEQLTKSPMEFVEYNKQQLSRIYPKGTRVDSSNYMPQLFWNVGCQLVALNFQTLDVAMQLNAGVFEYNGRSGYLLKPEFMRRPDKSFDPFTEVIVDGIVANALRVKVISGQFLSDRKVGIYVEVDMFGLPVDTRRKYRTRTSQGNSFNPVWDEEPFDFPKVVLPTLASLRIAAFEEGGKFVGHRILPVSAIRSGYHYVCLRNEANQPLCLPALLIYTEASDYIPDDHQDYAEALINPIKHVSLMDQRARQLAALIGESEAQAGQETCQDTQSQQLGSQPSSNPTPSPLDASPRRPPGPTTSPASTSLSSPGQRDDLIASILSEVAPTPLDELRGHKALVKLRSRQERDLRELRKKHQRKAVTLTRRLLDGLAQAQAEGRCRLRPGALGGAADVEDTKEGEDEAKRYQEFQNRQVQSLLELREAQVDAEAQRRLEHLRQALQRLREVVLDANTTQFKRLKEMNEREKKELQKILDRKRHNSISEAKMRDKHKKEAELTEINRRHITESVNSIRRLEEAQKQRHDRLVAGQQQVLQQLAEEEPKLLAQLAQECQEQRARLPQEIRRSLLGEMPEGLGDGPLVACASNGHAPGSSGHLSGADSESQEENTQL
UniProt P0CAP2, sequence (P0CAP2 whole entry, looked up): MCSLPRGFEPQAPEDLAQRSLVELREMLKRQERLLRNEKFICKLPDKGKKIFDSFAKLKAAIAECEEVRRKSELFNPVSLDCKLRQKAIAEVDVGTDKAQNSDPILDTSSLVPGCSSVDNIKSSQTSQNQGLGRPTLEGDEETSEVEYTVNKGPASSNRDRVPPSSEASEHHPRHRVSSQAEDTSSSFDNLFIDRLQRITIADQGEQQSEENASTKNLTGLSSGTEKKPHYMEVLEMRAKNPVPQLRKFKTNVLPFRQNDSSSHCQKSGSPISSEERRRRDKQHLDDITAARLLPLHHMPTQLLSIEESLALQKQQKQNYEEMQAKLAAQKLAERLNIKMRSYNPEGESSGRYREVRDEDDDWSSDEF
UniProt Q9Y2Y1, sequence (Q9Y2Y1 whole entry, looked up): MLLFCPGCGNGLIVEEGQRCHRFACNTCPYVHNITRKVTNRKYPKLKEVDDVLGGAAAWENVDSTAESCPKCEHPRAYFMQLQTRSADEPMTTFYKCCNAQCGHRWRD
UniProt Q08752, sequence (Q08752 whole entry, looked up): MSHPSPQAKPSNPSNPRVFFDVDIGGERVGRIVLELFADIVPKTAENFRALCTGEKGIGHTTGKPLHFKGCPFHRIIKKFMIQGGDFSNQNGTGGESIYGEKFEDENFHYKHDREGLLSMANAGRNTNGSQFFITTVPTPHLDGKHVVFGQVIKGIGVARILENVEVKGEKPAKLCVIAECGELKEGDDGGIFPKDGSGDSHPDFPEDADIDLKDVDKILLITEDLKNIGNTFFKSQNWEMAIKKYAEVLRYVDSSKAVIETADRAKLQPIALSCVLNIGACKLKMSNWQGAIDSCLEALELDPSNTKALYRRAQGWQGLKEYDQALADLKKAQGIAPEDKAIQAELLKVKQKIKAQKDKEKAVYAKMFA
UniProt Q9Y478, sequence (Q9Y478 whole entry, looked up): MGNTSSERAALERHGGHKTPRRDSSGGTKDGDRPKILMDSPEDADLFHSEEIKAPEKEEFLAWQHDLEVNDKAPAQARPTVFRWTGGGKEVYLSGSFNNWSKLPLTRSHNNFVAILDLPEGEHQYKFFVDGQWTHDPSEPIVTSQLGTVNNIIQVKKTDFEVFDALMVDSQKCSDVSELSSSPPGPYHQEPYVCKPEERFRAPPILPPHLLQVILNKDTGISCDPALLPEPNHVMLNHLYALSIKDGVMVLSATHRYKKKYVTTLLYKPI

log2 fold change, inactive:
POLR2M (UniProt P0CAP2) -0.062
PCID2 (UniProt Q5JVF3) 0.202
PMPCA (UniProt Q10713) 0.037
POLA1 (UniProt P09884) 0.053
PDE2A (UniProt O00408) 0.036
PDCD4 (UniProt Q53EL6) 0.107
PURA (UniProt Q00577) -0.143
PPP1R14A (UniProt Q96A00) -0.054
PMM2 (UniProt O15305) -0.009
PTRH2 (UniProt Q9Y3E5) -0.009
PPP2R5E (UniProt Q16537) 0.07
PFAS (UniProt O15067) -0.003
PPP2R5A (UniProt Q15172) 0.146
PHKG2 (UniProt P15735) -0.004
PKM (UniProt P14618) -0.01
PSMD12 (UniProt O00232) 0.009
PRKAR1B (UniProt P31321) -0.038
POLR2K (UniProt P53803) -0.024
PLCB3 (UniProt Q01970) 0.045
PLIN2 (UniProt Q99541) 0.042
POTEI (UniProt P0CG38) 0.014
PTP4A1 (UniProt Q93096) 0.062
PI4K2A (UniProt Q9BTU6) 0.015
POLR3K (UniProt Q9Y2Y1) -0.066
PEX16 isoform 2 (UniProt Q9Y5Y5) 0.089
PIGT (UniProt Q969N2) 0.009
PRKAA1 isoform 2 (UniProt Q13131) 0.008
PTRHD1 (UniProt Q6GMV3) -0.024
PPIL2 (UniProt Q13356) 0.123
PEX13 (UniProt Q92968) 0.033
PSMD2 (UniProt Q13200) -0.014
PPID (UniProt Q08752) 0.105
POLD1 (UniProt P28340) 0.071
PDCD2L (UniProt Q9BRP1) 0.079
PRKAB1 (UniProt Q9Y478) 0.017
PSMD7 (UniProt P51665) -0.029
PYGL (UniProt P06737) 0.003

compound: CCCc1cc(C)[nH]c(=O)c1CNC(=O)c1cc(-c2ccnc(N3CCN(C)CC3)c2)cc2c1cnn2C(C)C; test: as above
In short: as §1

log2 fold change, inactive:
POLR2M (UniProt P0CAP2) 0
PCID2 (UniProt Q5JVF3) 0.071
PMPCA (UniProt Q10713) -0.006
POLA1 (UniProt P09884) 0.024
PDE2A (UniProt O00408) -0.012
PDCD4 (UniProt Q53EL6) -0.06
PURA (UniProt Q00577) 0.144
PPP1R14A (UniProt Q96A00) 0.062
PMM2 (UniProt O15305) -0.055
PTRH2 (UniProt Q9Y3E5) -0.025
PPP2R5E (UniProt Q16537) 0.03
PFAS (UniProt O15067) -0.039
PPP2R5A (UniProt Q15172) -0.003
PHKG2 (UniProt P15735) 0
PKM (UniProt P14618) -0.023
PSMD12 (UniProt O00232) 0.052
PRKAR1B (UniProt P31321) 0.133
POLR2K (UniProt P53803) 0.075
PLCB3 (UniProt Q01970) -0.032
PLIN2 (UniProt Q99541) -0.12
POTEI (UniProt P0CG38) -0.072
PTP4A1 (UniProt Q93096) -0.024
PI4K2A (UniProt Q9BTU6) -0.036
POLR3K (UniProt Q9Y2Y1) -0.038
PEX16 isoform 2 (UniProt Q9Y5Y5) -0.07
PIGT (UniProt Q969N2) 0.027
PRKAA1 isoform 2 (UniProt Q13131) 0.021
PTRHD1 (UniProt Q6GMV3) -0.024
PPIL2 (UniProt Q13356) 0.016
PEX13 (UniProt Q92968) -0.142
PSMD2 (UniProt Q13200) 0.136
PPID (UniProt Q08752) 0.104
POLD1 (UniProt P28340) 0.006
PDCD2L (UniProt Q9BRP1) 0.045
PRKAB1 (UniProt Q9Y478) 0.109
PSMD7 (UniProt P51665) 0.045
PYGL (UniProt P06737) -0.015
